Records with an inconclusive call do not appear. Activity calls are given as the source filed them. The calls were made as follows: active = hit-call score of the fitted dose curve at least 0.9, where 1 is the maximum; inconclusive = response in the unintended direction; inactive = score below 0.9.
These compounds were tested against human Sirtuin 2 (SIRT2), SIRT2 (gene 22933) (UniProt Q8IXJ6) (assay: NVS_ENZ_hSIRT2: NovaScreen (NVS) Enzymatic Assay for human Sirtuin 2 (SIRT2) (AID 2283217)).
Method in brief: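 Cell-free recombinant human SIRT2, fluorescent substrate with product separated by electrophoretic mobility shift, 1 hr. Screened in duplicate at 25 uM; hits rerun singly in concentration-response up to 50 uM, relative to DMSO.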

Structure (SMILES) | outcome
CC(C)c1ccc(C(=O)N=C(N)N)cc1S(C)(=O)=O | inactive
Cc1nc(-c2ccc3c(c2)CCN(CCC2CCC(NC(=O)/C=C/c4ccc(F)cc4)CC2)CC3)no1 (stereo not given) | inactive
C=CCOC(=O)c1ccccc1C(=O)OCC=C | inactive

What follows are compounds tested against human Sirtuin 1 (SIRT1), SIRT1 (gene 23411) (UniProt Q96EB6) (assay: NVS_ENZ_hSIRT1: NovaScreen (NVS) Enzymatic Assay for human Sirtuin 1 (SIRT1) (AID 2283219)).
Method in brief: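 Cell-free recombinant SIRT1 with a fluorescent substrate; substrate and product separated by electrophoretic mobility shift and read by fluorescence intensity, 1 h after dosing. Primary screen at 25 uM in duplicate; hits re-run in concentration-response up to 50 uM, relative to DMSO.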

Structure (SMILES) | outcome | AC50
Cc1cccc(Nc2cc(Cl)nc(SCC(=O)O)n2)c1C | inactive | 
Cc1ccc(C(C)C)c(O)c1 | inactive | 
Cc1cc(NC(=O)C(=O)O)cc(C)c1Oc1ccc(O)c2c1CCC2 |  | 25 µM (active)
c1cc(-c2ccncc2)ccn1 | inactive | 
CC1=C(/C=C/C(C)=C/C=C/C(C)=C/CO)C(C)(C)CCC1 | inactive | 
CCCCCCCC=O | inactive | 
Cc1cccc([N+](=O)[O-])c1C | inactive | 
NCCO | inactive | 
Cc1nc(-c2ccc3c(c2)CCN(CCC2CCC(NC(=O)/C=C/c4ccc(F)cc4)CC2)CC3)no1 (stereo not given) | inactive | 
NCC1(Cc2noc(=O)[nH]2)CCCCC1 | inactive | 
CC(=O)C(C)=CC1C(C)=CCCC1(C)C (stereo not given) | inactive | 
Cc1c(C(=O)O)c(O)cc2c1C(=O)c1c(O)c([C@@H]3O[C@H](CO)[C@@H](O)[C@H](O)[C@H]3O)c(O)c(O)c1C2=O | inactive | 
O=C(OCCCCCOC(=O)c1ccccc1)c1ccccc1 | inactive | 

These compounds were tested against human Sirtuin 3 (SIRT3), SIRT3 (gene 23410) (UniProt Q9NTG7) (assay: NVS_ENZ_hSIRT3: NovaScreen (NVS) Enzymatic Assay for human Sirtuin 3 (SIRT3) (AID 2283222)).
human Sirtuin 3 (SIRT3), SIRT3 (gene 23410), sequence (Q9NTG7 whole entry, looked up): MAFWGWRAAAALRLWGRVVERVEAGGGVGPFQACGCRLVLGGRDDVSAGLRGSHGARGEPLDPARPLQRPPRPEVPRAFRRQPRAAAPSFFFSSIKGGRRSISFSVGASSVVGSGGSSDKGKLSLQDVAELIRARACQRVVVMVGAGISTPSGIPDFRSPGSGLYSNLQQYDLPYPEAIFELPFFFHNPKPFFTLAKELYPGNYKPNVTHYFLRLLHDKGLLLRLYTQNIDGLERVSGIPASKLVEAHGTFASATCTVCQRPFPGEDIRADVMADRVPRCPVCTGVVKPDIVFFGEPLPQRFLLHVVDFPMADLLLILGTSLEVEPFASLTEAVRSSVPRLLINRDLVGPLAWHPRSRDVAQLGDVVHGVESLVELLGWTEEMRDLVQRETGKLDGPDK
Method in brief: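 Cell-free enzyme assay with recombinant protein and fluorescent substrate, product separated by electrophoretic mobility shift; read 1 hour after dosing. Screened in duplicate at 25 uM, then singleton concentration-response up to 50 uM; loss of signal versus DMSO.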

Structure (SMILES) | outcome | AC50
Cc1cccc(Nc2cc(Cl)nc(SCC(=O)O)n2)c1C | inactive | 
CC(C)c1ccc(C(=O)N=C(N)N)cc1S(C)(=O)=O | inactive | 
Cc1nc(-c2ccc3c(c2)CCN(CCC2CCC(NC(=O)/C=C/c4ccc(F)cc4)CC2)CC3)no1 (stereo not given) | inactive | 
CC1(C)CC(N=C=O)CC(C)(CN=C=O)C1 (stereo not given) | inactive | 
COc1cc(-c2nc(NC(=O)c3cc4cc(C)cc(C)c4n3CC(=O)O)sc2CCC2CCCCC2)c(OC)cc1Cl |  | 30.3 µM (active)

The compounds below were run against human SRC Proto-Oncogene, Non-receptor Tyrosine Kinase (SRC), SRC (gene 6714) (UniProt P12931) (assay: NVS_ENZ_hSRC: NovaScreen (NVS) Enzymatic Assay for human SRC Proto-Oncogene, Non-receptor Tyrosine Kinase (SRC) (AID 2283223)).
human SRC Proto-Oncogene, Non-receptor Tyrosine Kinase (SRC), SRC (gene 6714), sequence (P12931 whole entry, looked up): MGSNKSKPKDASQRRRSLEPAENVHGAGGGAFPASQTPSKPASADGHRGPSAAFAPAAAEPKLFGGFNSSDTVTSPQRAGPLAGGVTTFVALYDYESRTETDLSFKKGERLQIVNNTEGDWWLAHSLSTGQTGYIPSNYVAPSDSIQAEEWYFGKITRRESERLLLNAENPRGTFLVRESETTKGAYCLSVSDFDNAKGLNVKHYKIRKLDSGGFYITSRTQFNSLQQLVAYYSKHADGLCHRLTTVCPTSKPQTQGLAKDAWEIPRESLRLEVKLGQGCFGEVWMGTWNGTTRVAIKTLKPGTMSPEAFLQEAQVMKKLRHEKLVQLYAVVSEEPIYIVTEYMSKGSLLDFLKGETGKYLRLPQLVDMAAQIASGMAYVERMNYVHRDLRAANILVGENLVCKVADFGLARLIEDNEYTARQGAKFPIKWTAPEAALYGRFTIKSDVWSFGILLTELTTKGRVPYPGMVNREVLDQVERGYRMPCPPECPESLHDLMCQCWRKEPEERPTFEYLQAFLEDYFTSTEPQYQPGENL
Method in brief: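 Cell-free kinase activity assay with fluorescent substrate, product separated by electrophoretic mobility shift, read 1 h after dosing. Duplicate single point at 25 uM, then concentration-response up to 50 uM; loss of signal versus DMSO.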

Structure (SMILES) | outcome
CCCc1cc(=O)[nH]c(=S)[nH]1 | inactive
Cc1oc(-c2ccccc2)nc1CCOc1cccc2c1ccn2CCC(=O)O | inactive
CC1(C)NC(=O)NC1=O | inactive
NCCO | inactive
O=C(OCCCCCOC(=O)c1ccccc1)c1ccccc1 | inactive

The compounds below were run against human Vascular Endothelial Growth Factor Receptor 1 (VEGFR1), FLT1 (gene 2321) (UniProt P17948) (assay: NVS_ENZ_hVEGFR1: NovaScreen (NVS) Enzymatic Assay for human Vascular Endothelial Growth Factor Receptor 1 (VEGFR1) (AID 2283226)).
Protocol: NVS_ENZ_hVEGFR1 is a biochemical, single-readout assay that uses extracted gene-proteins in a cell-free assay. Measurements were taken 1 hour after chemical dosing in a 384-well plate.NVS_ENZ_hVEGFR1 is one of one assay component(s) measured or calculated from the NVS_ENZ_hVEGFR1 assay. It is designed to make measurements of enzyme activity, a form of enzyme reporter, as detected with fluorescence intensity signals by Fluorescence and electrophoretic mobility shift technology.Data from the assay component NVS_ENZ_hVEGFR1 was analyzed into 1 assay endpoint. This assay endpoint, NVS_ENZ_hVEGFR1, was analyzed in the positive analysis fitting direction relative to DMSO as the negative control and baseline of activity. Using a type of enzyme reporter, loss-of-signal activity can be used to understand changes in the enzymatic activity as they relate to the gene FLT1. Furthermore, this assay endpoint can be referred to as a primary readout, because this assay has produced multiple assay endpoints where this one serves a enzymatic activity function. To generalize the intended target to other relatable targets, this assay endpoint is annotated to the kinase intended target family, where the subfamily is receptor tyrosine kinase.
Binding assays used specific radioligands (tritiated, iodinated) with non-radioactive competitive displacement ligands in agonist or antagonist protocols (as indicated) and various reference compounds and inhibitors to titrate specific binding to receptors and transporters. Most enzyme assays (CYPs, kinases, phosphatases, proteases, HDACs) used recombinant protein and specific substrates (fluorescence mostly, some colorimetric and radioactive) and inhibitors, followed by a biochemical separation of substrate and product. All assays for the biochemical HTS were initially run in duplicate at a single concentration (10 uM for CYP450 assays and 25 uM for all others). […] Each assay was run with positive and negative controls, and concurrent controls on every plate. The follow-up (secondary) screen tested active chemical-pairs in concentration series, as well as a few additional assays not tested in the primary screen, some selected negative inactives, and several cases re-run in the concentration series for confirmatory purposes.

Structure (SMILES) | outcome
CC1=C(/C=C/C(C)=C/C=C/C(C)=C/CO)C(C)(C)CCC1 | inactive
CCc1c(C(=O)NN2CCCCC2)nn(-c2ccc(Cl)cc2Cl)c1-c1ccc(Br)cc1 | inactive
CCCCc1ccc2c(n1)[C@@H](c1ccc(OC)cc1C[C@H](C)C(=O)O)[C@H](C(=O)O)[C@H]2c1ccc2c(c1)OCO2 | inactive
Cc1oc(-c2ccccc2)nc1CCOc1cccc2c1ccn2CCC(=O)O | inactive
NCCO | inactive
CCCCCCCCCCC | inactive
FC(F)(F)C(F)(F)C(F)(F)C(F)(F)C(F)(F)C(F)(F)CCI | inactive

What follows are compounds tested against rabbit Imidazoline 2 Central (I2C), CKB (gene 100009085) (UniProt P00567) (assay: NVS_ENZ_rabI2C: NovaScreen (NVS) Enzymatic Assay for rabbit Imidazoline 2 Central (I2C) (AID 2283228)).
Method in brief: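 Rabbit brain membranes, cell-free; readout by filter-based scintillation counting 1.5 hours after dosing, loss of signal vs DMSO. Initial duplicate test at 25 uM, then concentration-response with 50 uM top concentration.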

Structure (SMILES) | outcome | AC50
CCOc1ccc2c(c1)C(C)=CC(C)(C)N2 | inactive | 
Oc1ccc2c(c1)OC[C@@H](N1CCC(O)(c3ccc(F)cc3)CC1)[C@H]2O | inactive | 
CN1CCN(Cc2cc(-c3ccc4[nH]c(=O)oc4c3)co2)[C@@H](c2ccc(F)cc2)C1 |  | 22 µM (active)
Nc1ccccc1N | inactive | 
CCOC(=O)CCC(=O)OCC | inactive | 
NC(=O)Cn1c(=O)cc(CCN2CCN(c3nccc4sccc34)CC2)c2ccc(F)cc21 | inactive | 
O=C(N[C@@H](Cc1ccccc1)[C@@H](O)C(=O)N1C[C@@H](O)[C@@H](O)C1)c1cc2cc(Cl)ccc2[nH]1 | inactive | 

The compounds below were run against human Vascular Endothelial Growth Factor Receptor 2 (VEGFR2), KDR (gene 3791) (UniProt P35968) (assay: NVS_ENZ_hVEGFR2: NovaScreen (NVS) Enzymatic Assay for human Vascular Endothelial Growth Factor Receptor 2 (VEGFR2) (AID 2283230)).
human Vascular Endothelial Growth Factor Receptor 2 (VEGFR2), KDR (gene 3791), sequence (P35968 whole entry, looked up): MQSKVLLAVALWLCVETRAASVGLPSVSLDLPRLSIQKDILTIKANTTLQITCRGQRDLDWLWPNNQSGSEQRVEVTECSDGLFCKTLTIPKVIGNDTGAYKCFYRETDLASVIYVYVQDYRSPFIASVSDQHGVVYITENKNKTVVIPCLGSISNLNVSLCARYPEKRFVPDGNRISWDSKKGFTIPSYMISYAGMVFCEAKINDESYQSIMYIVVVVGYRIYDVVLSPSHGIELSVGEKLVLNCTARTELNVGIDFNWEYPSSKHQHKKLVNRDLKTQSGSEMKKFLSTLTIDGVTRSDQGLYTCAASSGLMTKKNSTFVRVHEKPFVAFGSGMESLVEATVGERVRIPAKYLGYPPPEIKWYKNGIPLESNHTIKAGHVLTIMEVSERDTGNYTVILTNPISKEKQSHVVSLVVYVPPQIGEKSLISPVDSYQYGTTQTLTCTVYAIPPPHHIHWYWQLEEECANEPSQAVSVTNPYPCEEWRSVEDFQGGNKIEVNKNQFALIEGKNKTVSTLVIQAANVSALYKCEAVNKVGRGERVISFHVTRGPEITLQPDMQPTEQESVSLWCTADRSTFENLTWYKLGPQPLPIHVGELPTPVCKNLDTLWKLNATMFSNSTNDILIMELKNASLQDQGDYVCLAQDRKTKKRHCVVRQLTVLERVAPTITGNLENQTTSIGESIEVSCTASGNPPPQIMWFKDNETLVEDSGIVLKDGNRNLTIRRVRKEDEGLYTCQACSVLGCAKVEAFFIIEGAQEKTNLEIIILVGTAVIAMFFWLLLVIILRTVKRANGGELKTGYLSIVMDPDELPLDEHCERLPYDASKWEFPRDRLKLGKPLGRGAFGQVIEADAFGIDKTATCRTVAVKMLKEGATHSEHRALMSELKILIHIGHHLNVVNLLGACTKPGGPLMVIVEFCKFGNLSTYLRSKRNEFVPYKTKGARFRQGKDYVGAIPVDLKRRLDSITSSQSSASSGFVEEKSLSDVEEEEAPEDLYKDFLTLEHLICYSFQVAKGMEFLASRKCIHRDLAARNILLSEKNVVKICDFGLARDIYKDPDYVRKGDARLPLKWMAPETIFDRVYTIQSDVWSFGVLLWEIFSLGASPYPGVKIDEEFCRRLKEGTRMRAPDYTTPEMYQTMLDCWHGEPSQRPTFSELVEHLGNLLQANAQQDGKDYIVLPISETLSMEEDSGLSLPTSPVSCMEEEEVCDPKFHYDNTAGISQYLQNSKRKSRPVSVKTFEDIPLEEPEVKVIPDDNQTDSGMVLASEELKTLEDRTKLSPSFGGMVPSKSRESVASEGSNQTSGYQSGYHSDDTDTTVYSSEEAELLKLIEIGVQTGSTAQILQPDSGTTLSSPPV
Method in brief: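 Cell-free recombinant VEGFR2 kinase, fluorescent substrate with electrophoretic mobility-shift separation; read 1 h after dosing. Screened at 25 uM in duplicate, hits to concentration-response up to 50 uM; loss-of-signal versus DMSO.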

Structure (SMILES) | outcome | AC50
CC1=C(/C=C/C(C)=C/C=C/C(C)=C/CO)C(C)(C)CCC1 | inactive | 
CCc1c(C(=O)NN2CCCCC2)nn(-c2ccc(Cl)cc2Cl)c1-c1ccc(Br)cc1 | inactive | 
Cc1oc(-c2ccccc2)nc1CCOc1cccc2c1ccn2CCC(=O)O | inactive | 
NCCO | inactive | 
COc1cc(-c2nc(NC(=O)c3cc4cc(C)cc(C)c4n3CC(=O)O)sc2CCC2CCCCC2)c(OC)cc1Cl |  | 7.16 µM (active)
O=C(OCCCCCOC(=O)c1ccccc1)c1ccccc1 | inactive | 

What follows are compounds tested against sheep Cyclooxygenase-2 (Cox2), PTGS2 (gene 443460) (UniProt P79208) (assay: NVS_ENZ_oCOX2: NovaScreen (NVS) Enzymatic Assay for sheep Cyclooxygenase-2 (Cox2) (AID 2283231)).
sheep Cyclooxygenase-2 (Cox2), PTGS2 (gene 443460), sequence (P79208 whole entry, looked up): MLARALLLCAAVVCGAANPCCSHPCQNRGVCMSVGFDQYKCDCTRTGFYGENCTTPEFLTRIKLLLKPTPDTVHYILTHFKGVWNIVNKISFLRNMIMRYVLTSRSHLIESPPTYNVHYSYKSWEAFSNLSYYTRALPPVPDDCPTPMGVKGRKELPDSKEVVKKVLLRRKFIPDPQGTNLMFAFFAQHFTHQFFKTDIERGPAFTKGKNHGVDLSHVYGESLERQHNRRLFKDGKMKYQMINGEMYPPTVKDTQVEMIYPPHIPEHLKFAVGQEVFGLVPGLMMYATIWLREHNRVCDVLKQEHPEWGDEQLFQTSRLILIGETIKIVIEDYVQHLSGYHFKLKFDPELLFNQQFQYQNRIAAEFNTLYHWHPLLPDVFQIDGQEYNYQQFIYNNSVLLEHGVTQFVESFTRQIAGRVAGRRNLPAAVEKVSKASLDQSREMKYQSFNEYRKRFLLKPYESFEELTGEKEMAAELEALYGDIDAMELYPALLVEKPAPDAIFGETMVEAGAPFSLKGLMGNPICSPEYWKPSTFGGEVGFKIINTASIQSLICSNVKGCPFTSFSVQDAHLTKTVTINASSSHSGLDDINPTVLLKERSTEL
Method in brief: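 Colorimetric absorbance read-out of COX activity, taken 0.66 hour post-dosing, using native protein from sheep placenta. Single-concentration duplicate screen (25 uM), then singleton concentration-response up to 50 uM for actives.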

Structure (SMILES) | AC50
CC1=C(/C=C/C(C)=C/C=C/C(C)=C/CO)C(C)(C)CCC1 | 15.5 µM (active)
Nc1ccccc1N | 14.9 µM (active)
C=CCOC(=O)c1ccccc1C(=O)OCC=C | 5.13 µM (active)

What follows are compounds tested against rat Constitutive Nitric Oxide Synthase (CNOS), Nos1 (gene 24598) (UniProt P29476) (assay: NVS_ENZ_rCNOS: NovaScreen (NVS) Enzymatic Assay for rat Constitutive Nitric Oxide Synthase (CNOS) (AID 2283236)).
rat Constitutive Nitric Oxide Synthase (CNOS), Nos1 (gene 24598), sequence (P29476 whole entry, looked up): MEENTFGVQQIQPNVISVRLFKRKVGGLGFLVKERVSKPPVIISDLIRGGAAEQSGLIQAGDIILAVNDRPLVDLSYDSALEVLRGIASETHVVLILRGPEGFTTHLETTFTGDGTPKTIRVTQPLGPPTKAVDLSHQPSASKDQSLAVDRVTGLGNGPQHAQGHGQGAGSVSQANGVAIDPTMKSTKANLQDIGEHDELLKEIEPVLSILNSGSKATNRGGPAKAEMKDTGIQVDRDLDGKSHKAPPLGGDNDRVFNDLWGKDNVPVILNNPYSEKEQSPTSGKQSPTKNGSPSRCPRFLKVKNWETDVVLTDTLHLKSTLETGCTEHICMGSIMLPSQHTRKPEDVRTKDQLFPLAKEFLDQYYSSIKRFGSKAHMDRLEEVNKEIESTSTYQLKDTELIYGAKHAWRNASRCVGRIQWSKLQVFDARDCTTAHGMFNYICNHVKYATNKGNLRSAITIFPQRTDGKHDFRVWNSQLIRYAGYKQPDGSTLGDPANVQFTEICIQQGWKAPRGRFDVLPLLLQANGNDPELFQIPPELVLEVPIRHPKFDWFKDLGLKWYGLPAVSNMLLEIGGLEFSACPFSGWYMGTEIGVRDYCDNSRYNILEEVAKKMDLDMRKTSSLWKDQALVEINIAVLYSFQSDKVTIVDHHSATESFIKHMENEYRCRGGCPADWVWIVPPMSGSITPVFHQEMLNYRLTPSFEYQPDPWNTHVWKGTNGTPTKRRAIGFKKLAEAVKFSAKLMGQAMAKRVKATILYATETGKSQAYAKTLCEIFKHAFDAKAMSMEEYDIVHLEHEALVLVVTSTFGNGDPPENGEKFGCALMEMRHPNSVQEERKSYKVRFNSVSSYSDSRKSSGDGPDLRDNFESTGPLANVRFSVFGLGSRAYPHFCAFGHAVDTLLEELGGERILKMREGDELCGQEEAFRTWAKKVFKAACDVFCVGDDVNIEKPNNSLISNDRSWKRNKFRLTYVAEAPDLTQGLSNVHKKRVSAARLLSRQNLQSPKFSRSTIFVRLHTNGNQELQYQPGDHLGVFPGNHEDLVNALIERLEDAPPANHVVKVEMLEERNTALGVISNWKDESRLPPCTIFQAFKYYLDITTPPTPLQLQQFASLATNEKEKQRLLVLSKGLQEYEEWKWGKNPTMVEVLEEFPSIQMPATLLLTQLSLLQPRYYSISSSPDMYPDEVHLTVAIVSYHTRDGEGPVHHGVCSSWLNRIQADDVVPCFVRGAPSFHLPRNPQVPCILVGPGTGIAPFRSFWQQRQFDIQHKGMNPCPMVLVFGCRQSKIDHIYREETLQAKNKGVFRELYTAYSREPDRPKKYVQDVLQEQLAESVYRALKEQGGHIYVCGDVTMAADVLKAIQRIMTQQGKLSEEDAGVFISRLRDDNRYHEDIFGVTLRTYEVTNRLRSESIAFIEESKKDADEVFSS
Method in brief: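 Enzyme activity in rat brain membrane preparation, read 1 h after dosing by filter-based radiometric scintillation counting. Primary screen in duplicate at 25 uM; actives (e.g., ≥30% inhibition) then run in concentration-response up to 50 uM.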

Structure (SMILES) | outcome
CCOc1ccc2c(c1)C(C)=CC(C)(C)N2 | inactive
CC(C)c1ccc(C(=O)N=C(N)N)cc1S(C)(=O)=O | inactive
FC(F)(F)C(F)(F)C(F)(F)C(F)(F)C(F)(F)C(F)(F)CCI | inactive

What follows are compounds tested against sheep Cyclooxygenase-1 (Cox1), PTGS1 (gene 443551) (UniProt P05979) (assay: NVS_ENZ_oCOX1: NovaScreen (NVS) Enzymatic Assay for sheep Cyclooxygenase-1 (Cox1) (AID 2283239);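 also: actives reduce cyclooxygenase activity so potencies are for inhibitors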).
sheep Cyclooxygenase-1 (Cox1), PTGS1 (gene 443551), sequence (P05979 whole entry, looked up): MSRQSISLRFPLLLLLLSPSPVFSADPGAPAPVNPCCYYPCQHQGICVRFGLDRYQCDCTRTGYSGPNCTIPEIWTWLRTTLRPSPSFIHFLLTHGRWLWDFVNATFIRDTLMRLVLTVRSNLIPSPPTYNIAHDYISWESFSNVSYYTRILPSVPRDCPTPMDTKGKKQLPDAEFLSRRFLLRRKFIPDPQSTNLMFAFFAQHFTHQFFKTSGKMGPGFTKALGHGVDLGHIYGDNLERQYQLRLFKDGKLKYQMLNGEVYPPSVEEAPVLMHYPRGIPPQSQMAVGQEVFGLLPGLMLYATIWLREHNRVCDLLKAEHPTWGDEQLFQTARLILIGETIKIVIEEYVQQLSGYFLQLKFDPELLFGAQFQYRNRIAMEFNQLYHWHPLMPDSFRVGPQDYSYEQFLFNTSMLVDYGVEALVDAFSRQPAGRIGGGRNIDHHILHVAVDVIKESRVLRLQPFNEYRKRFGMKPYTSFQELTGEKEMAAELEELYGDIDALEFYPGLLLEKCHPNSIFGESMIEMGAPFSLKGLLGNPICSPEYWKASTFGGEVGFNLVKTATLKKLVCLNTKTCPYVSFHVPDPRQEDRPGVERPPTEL
Method in brief: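 COX1 from ovine seminal vesicles, activity read colorimetrically about 0.66 h after dosing. Primary screen in duplicate at 25 uM; actives retested in concentration series; loss of signal fitted versus DMSO.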

Structure (SMILES) | AC50 | outcome
CC1=C(/C=C/C(C)=C/C=C/C(C)=C/CO)C(C)(C)CCC1 | 17.9 µM (active) | 
Nc1ccccc1N |  | inactive
COc1cc(-c2nc(NC(=O)c3cc4cc(C)cc(C)c4n3CC(=O)O)sc2CCC2CCCCC2)c(OC)cc1Cl | 4 µM (active) | 
